Data reported in publication PMC5540273 (PLoS ONE, 2017).

What follows are molecules tested on NEK4. Settings: concentration: 1 μM, replicates: in singlicate; n = 1.
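Also: KINOMEscan kinase panel screen.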

| SMILES | %Inh [%] |
| --- | --- |
| Cn1ccc2ncnc(Oc3ccc(NC(=O)Nc4ccncc4)c(Cl)c3)c21 | 0 |
| COc1cc2c(cc1OC[C@@H](O)CO)ncc1c3ccc(C#N)cc3[nH]c21 | 0 |
| Cc1cn2c(=O)cc(N3CCOCC3)nc2n1Cc1cccc(Cl)c1Cl [GSK2334006] | 4 |
| Cn1cc(-c2ccc3c(c2)CCN3C(=O)Cc2ccccc2Cl)c2c(N)ncnc21 [GSK2608885] | 5 |
| NS(=O)(=O)c1cccc(-c2ccc3nccc(-c4cccc(S(N)(=O)=O)c4)c3c2)c1 [GW867253] | 0 |
| Cl.Oc1cccc(Nc2ccnc3cc(-c4ccncc4)ccc23)c1 [GW494601] | 0 |
| [2H]C([2H])(c1cccc(C(F)(F)F)c1C)n1ccn2c(=O)nc(N3CCOCC3)cc12 [GSK2336394] | 27 |
| Cl.Nc1ncnc2occ(-c3ccc(NC(=O)Nc4cc(C(F)(F)F)ccc4F)cc3)c12 [SB-707548] | 5 |
| O=C1NC(=O)C(N2CCc3ccccc32)=C1c1cccc(Cl)c1 [SB-408010] | 0 |
| C[C@@H](Oc1cc(-n2cnc3ccc(NC(=O)NC(C)(C)C)cc32)sc1C(N)=O)c1ccccc1Cl [GSK346294] | 0 |
| O=c1cc(N2CCOCC2)nc2n(Cc3cccc(Cl)c3Cl)c(C3CC3)nn12 [GSK2358994] | 11 |
| CSc1ccc(-c2cc3ncnc(SCC(=O)O)c3s2)cc1 | 0 |
| c1ccc(-c2n[nH]cc2-c2ccnc3ccccc23)nc1 [GW271431] | 3 |
